Rows were chosen to be rich in hits. Some 21% of all compounds tested hit in one or more screens of this group.
Sm TGR inh – inhibitors of Schistosoma mansoni thioredoxin glutathione reductase; Q962Y6; Potency, µM (series often up to 114 µM), for inactives: top-dose activity change, negative = inhibition, most hits filed as inhibitors; 360,000 tested, 3% active; purified TGR, DTNB reduction, TNB absorbance 405 nm; further: potency means the concentration at half of the fitted maximal effect; on the % scale 0 is the no-effect control and ±100 the full control effect; nearly all actives have a fitted effect of over 60% in size
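TGR 20 nM + NADPH 100 uM (dispensed conc.), cpd preinc 15 min RT; start with NADPH (500 uM addition) then DTNB (15 mM addition). Kinetic TNB absorbance, 405 nm filter. Four-parameter Hill fit across titration.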
Cycloheximide cs – affects cycloheximide protein synthesis inhibition readout, counter-screen; cell reporter, cycloheximide protein synthesis inhibition counterscreen; max response, %; 300,000 tested, 12% active; in the data active means max response mostly above about 13%, no sharp cut-off; inactive means mostly below about 14%; further: read at 38.3 µM for the half of the compounds with a filed dose; 0% is about no effect
Pf growth 48h – inhibits P. falciparum growth in the first generation, 48 h; P. falciparum luciferase growth in erythrocytes, 48 h; Potency, µM (series often up to 28.7 µM), without a hit: at the highest dose activity change, negative = inhibition, usual class: inhibitors; 310,000 tested, 5.9% active; AID 504832; further: potency means the concentration at half of the fitted maximal effect; on the % scale 0 is the no-effect control and ±100 the full control effect
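Firefly luciferase activity from engineered P. falciparum reports growth; inhibitors lower the luminescent signal. Cultures contained 2% hematocrit erythrocytes at 0.1% final parasitemia.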
NS1 function inh – blocks influenza NS1 protein function | Potency, µM (titrated, usually from 46.1 µM), for inactives: at the highest dose activity, positive = more growth | 270,000 tested, 0.4% active | AID 2326; calls by dose curve; further: potency means the concentration at half of the fitted maximal effect; actives are rising curves; nearly all actives have a fitted effect of over 50% in size
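Recovery from NS1-induced slow growth read by OD600 in budding yeast switched to galactose assay medium (pH 6.0, -URA) at 1:100 dilution. Compound 23 nl per well; the matching strain lacking NS1 serves as control.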
Pf growth 96h – P. falciparum growth inhibition at 96 hour, primary screen for plastid delayed-death inhibitors; P. falciparum luciferase reporter growth, 96 h; Potency, µM (titrated, usually from 28.7 µM), for inactives: at the highest dose activity change, negative = inhibition, hits mostly inhibitors; 320,000 tested, 6.9% active; further: potency means the concentration at half of the fitted maximal effect; on the % scale 0 is the no-effect control and ±100 the full control effect
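Compounds incubated with erythrocytes infected by luciferase-expressing P. falciparum (2% hematocrit, 0.05% parasitemia final) for 96 hours, 37 C in 5% CO2. Growth inhibition scored as decreased luciferase luminescence.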
Shiga inhibitor – blocks Shiga toxin action in Vero cells; Vero cells, Shiga toxin protein synthesis inhibition reporter; inhibition, % at 38.7 µM; 290,000 tested, 9.2% active; in the data active means inhibition mostly above about 28%, no sharp cut-off; inactive means mostly below about 43%; further: 0% is about no effect
An asterisk follows results filed as active; [ ] = dose if it differs, or a comment. Unless noted, the call rests on the fitted dose curve; in most records, active means well fitted curve in the direction sought with a large enough effect; inconclusive means small, poorly fitted or top-dose-only effect, or another doubt; inactive means no such curve, though single readings can be large; an effect the other way counts as inactive or inconclusive.

`O=C(Nc1ccc(F)cc1)C1CCCN(c2cnccn2)C1` (centres undefined) gave Sm TGR inh 3.8%, Cycloheximide cs -2.7, Pf growth 48h 24.3%, NS1 function inh -2.8%, Pf growth 96h 1.5% and Shiga inhibitor 10.5.
Cc1ccc2nc(-c3ccc(NC(=O)c4ccc(S(C)(=O)=O)cc4)cc3)sc2c1 was read as Sm TGR inh 11.8%.
Cc1ccc(-c2cc(C(F)(F)F)nc(SCC(=O)c3cccc([N+](=O)[O-])c3)n2)cc1 was read as Sm TGR inh 2.2%, Cycloheximide cs -3.1, Pf growth 48h inconclusive, NS1 function inh -8.7%, Pf growth 96h 13.1µM* and Shiga inhibitor -3.7.
`COc1cccc(/C=C/c2nc(C#N)c(NCCN(C)C)o2)c1` gave Sm TGR inh -2.2%.
For Cc1[nH]c(C)c(Cl)c(=O)c1Cl the results were Pf growth 48h 6.01µM* and Pf growth 96h 3.38µM*.
`COc1ccc(C(=O)OCC(=O)NC(=O)NC2CCCC2)cc1OC` gave Sm TGR inh 3.5%, Pf growth 48h 7.2% and Pf growth 96h -1.1%.
For N=c1oc2ccccc2cc1-c1nc2ccccc2c(=O)[nH]1 the results were Sm TGR inh 6.4%, Cycloheximide cs 14.0, NS1 function inh -12.9%, Pf growth 96h 50.4% and Shiga inhibitor 59.8*.
Cc1nnc(N/N=C/c2cccc(C(F)(F)F)c2)n1N was read as Sm TGR inh -16.8%, Cycloheximide cs 8.8, Pf growth 48h -4.4%, NS1 function inh -67.3%, Pf growth 96h 14.7µM* and Shiga inhibitor -4.1.
Cc1cccc(NS(=O)(=O)c2cccc(C(=O)N3CCN(C/C=C/c4ccccc4)CC3)c2)c1 was read as Sm TGR inh -4.8%, Pf growth 48h 11.7µM* and Pf growth 96h 10.4µM*.
Screening O=C(Nc1cccc(-c2cn3c(n2)SCC3)c1)c1ccc2c(c1)OCO2 returned Sm TGR inh -10.5%, Cycloheximide cs 31.3, Pf growth 48h 55.2%, Pf growth 96h 210.3% and Shiga inhibitor 116.3*.
For Cc1ccc(CN2CCN(C3CCCC3)C(CCO)C2)s1 (centres undefined) the results were Cycloheximide cs -1.0, Pf growth 48h 23.6%, NS1 function inh 5.6%, Pf growth 96h -3.0% and Shiga inhibitor -2.9.
`O=C(/C=C/c1ccc(F)cc1)NC(=S)N1CCN(c2ccccn2)CC1` gave Sm TGR inh 4.8%, Cycloheximide cs 42.6*, Pf growth 48h 39.1%, NS1 function inh 0.7%, Pf growth 96h inconclusive and Shiga inhibitor 98.2*.
Screening CN1CCN(CCCC(=O)c2ccc(C3CCCC3)cc2)CC1 returned Sm TGR inh -4.4%, Cycloheximide cs 28.9*, Pf growth 48h -8.8%, NS1 function inh 7.0%, Pf growth 96h inconclusive and Shiga inhibitor 53.5*.
`Cc1cccc(N2C(N)=NC(N)=NC23CCCCC3)c1` gave Sm TGR inh -3.0%, Cycloheximide cs 0.8, Pf growth 48h 2.08µM*, NS1 function inh -1.7%, Pf growth 96h inconclusive and Shiga inhibitor 9.3.
`CCc1cc(=O)oc2c(CN3CCN(C)CC3)c(O)ccc12` gave Sm TGR inh 6.1%, Cycloheximide cs -4.4, Pf growth 48h 0.0%, NS1 function inh inconclusive, Pf growth 96h -8.1% and Shiga inhibitor -11.4.
For COc1ccccc1CCc1nnc(CCC(=O)NC(C)Cc2cccnc2)o1 (centres undefined) the results were Sm TGR inh 4.6%, Cycloheximide cs 1.9, Pf growth 48h 12.4%, NS1 function inh -2.5%, Pf growth 96h -1.5% and Shiga inhibitor -13.1.
CC1CCCC(NC(=O)CCNC(=O)c2ccc([N+](=O)[O-])cc2)C1C (centres undefined) was read as Sm TGR inh -10.5%, Cycloheximide cs -3.7, Pf growth 48h 9.2%, NS1 function inh -11.8%, Pf growth 96h 24.5% and Shiga inhibitor -13.4.
Screening CCOC(=O)c1ccc(NC(=O)Nc2ccc(F)cc2)cc1 returned Sm TGR inh 5.2%, Cycloheximide cs 20.9*, NS1 function inh -94.7%, Pf growth 96h 13.1µM* and Shiga inhibitor 30.1.
COCc1nnc(NC(=O)c2cccc(NC(=O)c3ccccc3)c2)s1 was read as Sm TGR inh 0.5%, Cycloheximide cs -2.5, Pf growth 48h 0.0%, NS1 function inh 5.8%, Pf growth 96h 0.0% and Shiga inhibitor 2.9.
`CCOc1cc(C(=O)NCc2nc(-c3cccc(C)c3)no2)cc(OCC)c1OCC` gave Sm TGR inh 1.0%.
`Nc1cc(Cl)c2nonc2c1[N+](=O)[O-]` gave Sm TGR inh 1.41µM*, Cycloheximide cs -3.3, Pf growth 48h -2.1%, NS1 function inh -12.2%, Pf growth 96h 10.4% and Shiga inhibitor 21.8.
CCCN(CCC)Cc1c(C(=O)N/N=C/CCc2ccccc2)nnn1-c1nonc1N was read as Sm TGR inh 4.8%, Cycloheximide cs -2.2, Pf growth 48h -2.2%, NS1 function inh 8.5%, Pf growth 96h 9.28µM* and Shiga inhibitor 20.6.
For Cc1ccc(S(=O)(=O)N2CCCCC2)cc1NS(=O)(=O)c1cccc(C(=O)O)c1 the results were Sm TGR inh 5.8%, Cycloheximide cs -3.8, Pf growth 48h -0.9%, NS1 function inh 12.8%, Pf growth 96h 1.4% and Shiga inhibitor 7.1.
`COc1ccc(CC(=O)OC(C)C(=O)c2ccc(C)cc2)cc1` (centres undefined) gave Sm TGR inh -4.2%, Cycloheximide cs 8.8, Pf growth 48h 9.0%, NS1 function inh -5.1%, Pf growth 96h inconclusive and Shiga inhibitor 7.5.
Screening CN(C)c1cccc(NC(=O)c2ccco2)c1 returned Sm TGR inh -2.3%, Cycloheximide cs 17.8, Pf growth 48h -10.6%, NS1 function inh -1.9%, Pf growth 96h 85.8% and Shiga inhibitor 26.0.
O=C(CSc1nnc2c(n1)[nH]c1ccccc12)N1CCCCC1 was read as Sm TGR inh -12.0%, Cycloheximide cs 2.3, Pf growth 48h inconclusive, NS1 function inh -1.5%, Pf growth 96h inconclusive and Shiga inhibitor 18.8.
For Cc1nc(/C=C/c2ccccc2)cc(/C=C/c2ccccc2)n1 the results were Sm TGR inh -14.5%, Cycloheximide cs 29.6*, Pf growth 48h inconclusive, NS1 function inh 0.1% and Shiga inhibitor 63.4*.
For CSc1nnc(-c2cc3ccccc3cc2O)n1C the results were Sm TGR inh 0.0%, Cycloheximide cs -0.5, Pf growth 48h 2.08µM*, NS1 function inh -12.5% and Shiga inhibitor 1.5.

From PubChem BioAssay
